Measurements reported in PubChem BioAssay (EPA / NIEHS).
Activity calls are given as the source filed them. How the source made its calls: active means hit-call score of the fitted dose curve at least 0.9, where 1 is the maximum; inactive means score below 0.9.

How the values were obtained:
Conditions in all cases: mRNA level, 48 h; actives raise or lower the signal
[1] = read-out: Potassium channel subfamily K member 1 (KCNK1), KCNK1 (gene 3775); test: LTEA_HepaRG_KCNK1: Life Technologies and Expression Analysis (LTEA) Assay for Potassium channel subfamily K member 1 (KCNK1) using HepaRG (AID 2283511)
How it was run: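 Differentiated HepaRG cells, 48 h exposure in serum-free induction medium with 0.5% DMSO; 8 concentrations, half-log from 100 uM, duplicate. KCNK1 mRNA by qRT-PCR, normalized to ACTB, GAPDH, POLR2A; bidirectional fit vs DMSO.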

[2] = read-out: Keratin 19 (KRT19), KRT19 (gene 3880); test: LTEA_HepaRG_KRT19: Life Technologies and Expression Analysis (LTEA) Assay for Keratin 19 (KRT19) using HepaRG (AID 2283512)
How it was run: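 Differentiated human HepaRG cells, plated 48 h, were exposed in duplicate for 48 h in serum-free induction medium to eight half-log concentrations up to 100 uM in 0.5% DMSO. KRT19 mRNA was quantified by qRT-PCR, normalized to ACTB, GAPDH and POLR2A, and fitted bidirectionally versus DMSO.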

[3] = read-out: JUN Transcription Factor, JUN (gene 3725); test: LTEA_HepaRG_JUN: Life Technologies and Expression Analysis (LTEA) Assay for JUN Transcription Factor using HepaRG (AID 2283513)
How it was run: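 Cells plated 48 h, medium switched to serum-free induction medium, then dosed 48 h (100 uM top, half-log dilutions, 0.5% DMSO). RNA isolated; JUN measured by qRT-PCR against three housekeeping genes; gain or loss fitted relative to DMSO.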

[4] = read-out: Lipase C (LIPC), LIPC (gene 3990); test: LTEA_HepaRG_LIPC: Life Technologies and Expression Analysis (LTEA) Assay for Lipase C (LIPC) using HepaRG (AID 2283514)
How it was run: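 HepaRG cells, 48 h after plating, treated in duplicate for 48 h in serum-free induction medium over 8 half-log concentrations from 100 uM, 0.5% DMSO. LIPC mRNA by TaqMan qRT-PCR normalized to ACTB/GAPDH/POLR2A; bidirectional fit versus DMSO.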

[5] = read-out: Lipoprotein lipase (LPL), LPL (gene 4023); test: LTEA_HepaRG_LPL: Life Technologies and Expression Analysis (LTEA) Assay for Lipoprotein lipase (LPL) using HepaRG (AID 2283515)
How it was run: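 Differentiated HepaRG cells, plated 48 h, then exposed 48 h in serum-free induction medium to 8 concentrations (top 100 uM, half-log steps) in 0.5% DMSO, duplicate. LPL mRNA measured by qRT-PCR, normalized to ACTB, GAPDH and POLR2A.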

[6] = read-out: MicroRNA 122 (MIR122), gene 406906; test: LTEA_HepaRG_MIR122: Life Technologies and Expression Analysis (LTEA) Assay for MicroRNA 122 (MIR122) using HepaRG (AID 2283516); further: the transcript read is the microRNA miR-122
How it was run: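 HepaRG plated 48 h, switched to serum-free induction medium, then treated in duplicate for 48 h (100 uM top, half-log steps, 0.5% DMSO vehicle). RNA isolated, qRT-PCR performed, concentration-response fitted both directions relative to DMSO.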

[7] = read-out: matrix metalloproteinase-10 (MMP10), MMP10 (gene 4319); test: LTEA_HepaRG_MMP10: Life Technologies and Expression Analysis (LTEA) Assay for matrix metalloproteinase-10 (MMP10) using HepaRG (AID 2283517)
How it was run: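 Differentiated HepaRG cells in serum-free induction medium exposed 48 h in duplicate to 8-point half-log series up to 100 uM in 0.5% DMSO. mRNA quantified by qRT-PCR, normalised to ACTB, GAPDH, POLR2A; bidirectional fit versus DMSO.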

[8] = read-out: matrix metalloproteinase-3 (MMP3), MMP3 (gene 4314); test: LTEA_HepaRG_MMP3: Life Technologies and Expression Analysis (LTEA) Assay for matrix metalloproteinase-3 (MMP3) using HepaRG (AID 2283519)
How it was run: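 HepaRG cells (~100,000/well) in serum-free induction medium were dosed in duplicate for 48 h with an 8-point half-log series from 100 uM, 0.5% DMSO. MMP3 mRNA was quantified by Fluidigm TaqMan qRT-PCR, normalized to three housekeeping genes.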

[9] = read-out: Paternally Expressed 10 (PEG10), PEG10 (gene 23089); test: LTEA_HepaRG_PEG10: Life Technologies and Expression Analysis (LTEA) Assay for Paternally Expressed 10 (PEG10) using HepaRG (AID 2283520)
How it was run: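 HepaRG, 48 h post-plating → serum-free induction medium → 48 h chemical exposure (duplicate, 8-pt, max 100 uM, half-log, 0.5% DMSO) → lysis in RLT → TaqMan qRT-PCR for PEG10, ACTB/GAPDH/POLR2A normalisation.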

[10] = read-out: Nuclear factor NF-kappa-B p105 subunit (Homo sapiens) (UniProt P19838); test: LTEA_HepaRG_NFKB1: Life Technologies and Expression Analysis (LTEA) Assay for Nuclear Factor Kappa B Subunit 1 (NFKB1) using HepaRG (AID 2283521);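 further: TaqMan qRT-PCR transcript normalised to ACTB GAPDH and POLR2A housekeeping genes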
How it was run: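 Differentiated human HepaRG cells in serum-free induction medium with 0.5% DMSO were exposed for 48 h to eight half-log concentrations, top 100 uM, in duplicate. NFKB1 mRNA measured by Fluidigm TaqMan qRT-PCR, normalised to ACTB, GAPDH and POLR2A; bidirectional fit versus DMSO.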

[11] = read-out: Protein phosphatase 2A (PPP2R4), PTPA (gene 5524); test: LTEA_HepaRG_PPP2R4: Life Technologies and Expression Analysis (LTEA) Assay for Protein phosphatase 2A (PPP2R4) using HepaRG (AID 2283522)
How it was run: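 Readout is PPP2R4 transcript level by microfluidic qRT-PCR after 48 h chemical treatment of human HepaRG liver cells. Concentrations spanned 100 uM downward in half-log steps; gain or loss of signal was fitted relative to DMSO.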

[12] = read-out: Phosphatase and tensin (PTEN), PTEN (gene 5728); test: LTEA_HepaRG_PTEN: Life Technologies and Expression Analysis (LTEA) Assay for Phosphatase and tensin (PTEN) using HepaRG (AID 2283523)
How it was run: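 HepaRG cells, 48 h after plating, exposed in duplicate for 48 h in serum-free induction medium to 8 half-log concentrations up to 100 uM (0.5% DMSO). PTEN mRNA by qRT-PCR, normalized to ACTB, GAPDH, POLR2A; bidirectional fit versus DMSO.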

[13] = read-out: solute carrier (SLC22A1), SLC22A1 (gene 6580); test: LTEA_HepaRG_SLC22A1: Life Technologies and Expression Analysis (LTEA) Assay for solute carrier (SLC22A1) using HepaRG (AID 2283524)
How it was run: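 Differentiated human HepaRG cells in serum-free induction medium, exposed 48 h in duplicate to 8-point half-log series from 100 µM top in 0.5% DMSO. SLC22A1 mRNA by TaqMan qRT-PCR normalized to ACTB, GAPDH, POLR2A; bidirectional fit versus DMSO.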

[14] = read-out: Pyruvate Dehydrogenase Kinase 4 (PDK4), PDK4 (gene 5166); test: LTEA_HepaRG_PDK4: Life Technologies and Expression Analysis (LTEA) Assay for Pyruvate Dehydrogenase Kinase 4 (PDK4) using HepaRG (AID 2283525)
How it was run: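 HepaRG cells plated 48 h, then switched to serum-free induction medium and exposed in duplicate for 48 h to 8 half-log concentrations from 100 uM in 0.5% DMSO. PDK4 mRNA measured by qRT-PCR, normalized to ACTB, GAPDH and POLR2A; bidirectional fit versus DMSO.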

[15] = read-out: NAD(P)H dehydrogenase [quinone] 1 (NQO1), NQO1 (gene 1728); test: LTEA_HepaRG_NQO1: Life Technologies and Expression Analysis (LTEA) Assay for NAD(P)H dehydrogenase [quinone] 1 (NQO1) using HepaRG (AID 2283526)
How it was run: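 HepaRG, 48 h post-plating → serum-free induction medium → test chemical 48 h (duplicate, 100 uM top, half-log x8, 0.5% DMSO) → RNA isolation → qRT-PCR, ACTB/GAPDH/POLR2A normalization; bidirectional curve fit vs DMSO baseline.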

[16] = read-out: Nuclear factor erythroid 2-related factor 2 (Homo sapiens) (UniProt Q16236); test: LTEA_HepaRG_NFE2L2: Life Technologies and Expression Analysis (LTEA) Assay for Nuclear factor erythroid 2-related factor 2 (NFE2L2) Transcription Factor using HepaRG (AID 2283527);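 further: TaqMan qRT-PCR transcript level normalised to ACTB GAPDH and POLR2A housekeeping genes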
How it was run: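 Differentiated human HepaRG cells, serum-free induction medium, exposed 48 h in duplicate to eight half-log concentrations up to 100 uM in 0.5% DMSO. NFE2L2 mRNA by Fluidigm TaqMan qRT-PCR, normalised to ACTB, GAPDH, POLR2A; bidirectional change versus DMSO.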

[17] = read-out: succinate dehydrogenase complex iron sulfur subunit B (SDHB), SDHB (gene 6390); test: LTEA_HepaRG_SDHB: Life Technologies and Expression Analysis (LTEA) Assay for succinate dehydrogenase complex iron sulfur subunit B (SDHB) using HepaRG (AID 2283528)
How it was run: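 HepaRG cells (~100,000/well, plated 48 h) exposed in duplicate for 48 h in serum-free induction medium to 8-point half-log series from 100 uM in 0.5% DMSO; mRNA by qRT-PCR normalised to ACTB, GAPDH, POLR2A; bidirectional fit versus DMSO.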

[18] = read-out: Signal transducer and activator of transcription 3 (Homo sapiens) (UniProt P40763); test: LTEA_HepaRG_STAT3: Life Technologies and Expression Analysis (LTEA) Assay for Signal transducer and activator of transcription (STAT3) using HepaRG (AID 2283529)
How it was run: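 Differentiated HepaRG cells, serum-free induction medium, dosed 48 h in duplicate, 8 half-log concentrations from 100 uM in 0.5% DMSO. STAT3 mRNA by qRT-PCR, normalised to ACTB, GAPDH, POLR2A; bidirectional fit versus DMSO.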

[19] = read-out: solute carrier (SLCO1B1), SLCO1B1 (gene 10599); test: LTEA_HepaRG_SLCO1B1: Life Technologies and Expression Analysis (LTEA) Assay for solute carrier (SLCO1B1) using HepaRG (AID 2283530)
How it was run: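 Differentiated human HepaRG cells, plated 48 h, switched to serum-free induction medium and exposed in duplicate for 48 h to 8 half-log concentrations (top 100 uM) in 0.5% DMSO. SLCO1B1 mRNA by TaqMan qRT-PCR, normalized to ACTB/GAPDH/POLR2A.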

MYC, MYC (gene 4609) = test: LTEA_HepaRG_MYC: Life Technologies and Expression Analysis (LTEA) Assay for MYC using HepaRG (AID 2283518)
How it was run: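 Differentiated human HepaRG cells, plated 48 h then switched to serum-free induction medium, were exposed in duplicate for 48 h to 8-point half-log series up to 100 uM in 0.5% DMSO. MYC mRNA measured by qRT-PCR, normalized to ACTB/GAPDH/POLR2A.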

Measured: AC50

Nuclear factor NF-kappa-B p105 subunit (Homo sapiens), sequence (P19838 whole entry, looked up): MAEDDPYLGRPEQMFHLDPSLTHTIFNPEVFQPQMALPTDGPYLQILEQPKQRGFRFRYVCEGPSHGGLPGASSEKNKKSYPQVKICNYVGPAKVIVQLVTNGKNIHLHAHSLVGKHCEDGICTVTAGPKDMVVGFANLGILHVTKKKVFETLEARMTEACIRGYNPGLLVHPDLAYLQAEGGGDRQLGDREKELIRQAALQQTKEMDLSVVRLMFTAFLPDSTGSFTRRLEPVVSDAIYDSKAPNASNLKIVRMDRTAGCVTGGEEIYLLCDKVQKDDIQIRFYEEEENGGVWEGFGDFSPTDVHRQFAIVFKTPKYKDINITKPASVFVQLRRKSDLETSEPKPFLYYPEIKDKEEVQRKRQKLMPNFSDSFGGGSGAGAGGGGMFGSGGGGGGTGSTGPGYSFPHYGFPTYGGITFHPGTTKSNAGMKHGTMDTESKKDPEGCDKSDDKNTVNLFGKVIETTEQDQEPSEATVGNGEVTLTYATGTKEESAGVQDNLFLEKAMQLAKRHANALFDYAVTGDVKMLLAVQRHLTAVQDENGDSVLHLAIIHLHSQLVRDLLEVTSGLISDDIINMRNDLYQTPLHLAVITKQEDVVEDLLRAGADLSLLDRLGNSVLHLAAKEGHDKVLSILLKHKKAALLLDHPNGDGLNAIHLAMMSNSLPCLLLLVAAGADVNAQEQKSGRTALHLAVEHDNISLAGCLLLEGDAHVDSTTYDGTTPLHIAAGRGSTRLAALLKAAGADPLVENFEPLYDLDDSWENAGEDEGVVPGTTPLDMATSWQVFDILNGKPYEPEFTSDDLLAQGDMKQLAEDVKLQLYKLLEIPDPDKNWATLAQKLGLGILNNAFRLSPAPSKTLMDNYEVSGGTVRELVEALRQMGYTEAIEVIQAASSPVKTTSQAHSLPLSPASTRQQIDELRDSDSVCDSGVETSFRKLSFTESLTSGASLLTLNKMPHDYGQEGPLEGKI
Nuclear factor erythroid 2-related factor 2 (Homo sapiens), sequence (Q16236 whole entry, looked up): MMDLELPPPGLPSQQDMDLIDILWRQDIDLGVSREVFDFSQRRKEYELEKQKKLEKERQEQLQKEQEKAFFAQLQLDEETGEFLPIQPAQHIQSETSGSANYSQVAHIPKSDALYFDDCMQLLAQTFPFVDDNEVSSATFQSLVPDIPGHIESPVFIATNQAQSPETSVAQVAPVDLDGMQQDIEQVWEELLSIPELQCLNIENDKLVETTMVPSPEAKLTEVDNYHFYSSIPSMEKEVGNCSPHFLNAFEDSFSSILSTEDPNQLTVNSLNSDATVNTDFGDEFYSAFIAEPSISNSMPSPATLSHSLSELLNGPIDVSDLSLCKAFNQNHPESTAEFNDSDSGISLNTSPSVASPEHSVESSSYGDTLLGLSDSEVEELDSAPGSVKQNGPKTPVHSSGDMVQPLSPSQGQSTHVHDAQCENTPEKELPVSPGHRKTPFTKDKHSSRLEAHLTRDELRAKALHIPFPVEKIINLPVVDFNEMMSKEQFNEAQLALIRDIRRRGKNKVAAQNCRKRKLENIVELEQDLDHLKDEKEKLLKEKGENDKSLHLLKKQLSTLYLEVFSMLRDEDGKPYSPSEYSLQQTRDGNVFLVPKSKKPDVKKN
Signal transducer and activator of transcription 3 (Homo sapiens), sequence (P40763 whole entry, looked up): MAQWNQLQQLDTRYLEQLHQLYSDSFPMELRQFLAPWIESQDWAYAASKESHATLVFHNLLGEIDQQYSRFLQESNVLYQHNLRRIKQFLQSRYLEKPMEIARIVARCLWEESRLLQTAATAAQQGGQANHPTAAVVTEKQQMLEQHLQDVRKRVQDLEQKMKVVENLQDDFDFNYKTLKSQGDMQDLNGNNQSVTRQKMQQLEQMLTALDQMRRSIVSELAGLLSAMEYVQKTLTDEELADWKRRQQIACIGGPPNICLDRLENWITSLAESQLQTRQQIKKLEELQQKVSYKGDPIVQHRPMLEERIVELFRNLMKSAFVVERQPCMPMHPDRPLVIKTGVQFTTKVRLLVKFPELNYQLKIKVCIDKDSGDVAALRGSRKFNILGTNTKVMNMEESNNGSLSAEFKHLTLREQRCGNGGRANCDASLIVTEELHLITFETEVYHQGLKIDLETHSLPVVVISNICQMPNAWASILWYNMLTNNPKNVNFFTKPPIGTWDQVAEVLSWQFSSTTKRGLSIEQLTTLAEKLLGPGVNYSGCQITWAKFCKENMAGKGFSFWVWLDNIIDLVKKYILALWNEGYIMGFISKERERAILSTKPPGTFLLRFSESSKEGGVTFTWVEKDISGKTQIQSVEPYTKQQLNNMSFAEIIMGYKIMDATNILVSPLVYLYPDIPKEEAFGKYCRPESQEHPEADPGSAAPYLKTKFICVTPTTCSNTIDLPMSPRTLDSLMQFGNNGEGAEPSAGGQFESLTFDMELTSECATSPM

C1CCC(SSC2CCCCC2)CC1
not listed: MYC, MYC (gene 4609)
inactive: all other assays above

O=C(N[C@@H](Cc1ccccc1)[C@@H](O)C(=O)N1C[C@@H](O)[C@@H](O)C1)c1cc2cc(Cl)ccc2[nH]1
active: [5] 20.1 µM | [9] 50 µM
not listed: [12]
inactive: all other assays above

Cc1ccc(C(C)C)c(O)c1
not listed: [12]
inactive: all other assays above

O=[N+]([O-])C(CO)(CO)CO
not listed: [16]
inactive: all other assays above

O=c1[nH]cc(F)c(=O)[nH]1
active: [4] 80.6 µM | [5] 34.5 µM | [11] 51 µM | [13] 51 µM | [14] 76 µM
not listed: [10] | [12]
inactive: all other assays above

CN1CCCC1=O
not listed: [10] | [12]
inactive: all other assays above

Cc1nc(-c2ccc3c(c2)CCN(CCC2CCC(NC(=O)/C=C/c4ccc(F)cc4)CC2)CC3)no1 (stereo unspecified)
not listed: [12]
inactive: all other assays above
